Out of some 360,000 compounds screened, about 17,000 (4.7%) were called active. Inconclusive results (about 5%) are left out. This is one part of a sample in which actives are shown more often than they occur. A number with no mark means an inactive call. Rule as the data show it: active = activity change below about -50%; inconclusive = mostly about -30% to -49%; inactive = weaker than that.
% is scaled to controls: 0 for no effect and ±100 for the full control effect.

The nature of this test: qHTS for Inhibitors of Inflammasome Signaling: IL-1-beta AlphaLISA Primary Screen. Particulars: THP-1 LPS/ATP IL-1B secretion, 16 h; at 57.5 µM, hits give low values. The method in brief:
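Secreted IL-1B measured by AlphaLISA bead assay after 16 h compound exposure of THP-1 cells; compounds (final up to 57.5 uM) added 1 h before LPS (250 ng/mL) and ATP (1.25 mM) stimulation; lower signal means less secretion.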
As for `COc1cc(/C=N/n2c(C)n[nH]c2=S)ccc1OCc1ccccc1`, the activity change was 20.1%.

On to `CC(OC(=O)c1cccc(S(=O)(=O)N2CCOCC2)c1)C(=O)NCC1CCCCC1` (stereo not drawn), for which the activity change was -2.42%.

Consider `COc1cccc(/C(C)=N/Nc2ncc(Cl)cc2Cl)c1`, for which the activity change was -80.6% (active).

Regarding `CO[C@@H]1CN(C)C(=O)c2cc(NC(=O)Nc3cc(F)ccc3F)ccc2OC[C@H](C)N(C(=O)c2ccccn2)C[C@@H]1C`, the activity change was 11%.

Take `CN1CCN(c2ccc3c(c2)OC[C@H](Cc2ccccc2)NS3(=O)=O)CC1`: the activity change is 2.92%.

`CCN1CCN(C(=O)N(Cc2ccc(Cl)cc2)S(=O)(=O)c2ccc(C)cc2)CC1`: the activity change was -3.62%.

As to `Fc1ccc2[nH]c3c(N4CCN(Cc5ccc6c(c5)OCO6)CC4)ncnc3c2c1`, the activity change is -94.7% (active).

Turning to `C=CCN(N=Nc1cccc([N+](=O)[O-])c1)c1cccc([N+](=O)[O-])c1`, the activity change is -16.1%.

`COc1ccc(C(=O)COC(=O)CN2C(=O)C3CC=CCC3C2=O)c(OC)c1` (stereo not drawn): the activity change was -15.2%.

For `CC(NC(=O)c1ccccc1)C(=O)OCC(=O)Nc1cccc(S(=O)(=O)N2CCCC2)c1` (stereo not drawn), the activity change is -0.602%.

For `CCn1cc(CN2CCC(C(=O)Nc3cccc(-c4cccc(Cl)c4)c3)CC2)c(C)n1`, the activity change was -53.4% (active).

As to `O=C1CCC/C=C\C[C@@H](CC(=O)N(CCO)Cc2ccccc2)C(=O)NCCO1`, the activity change was 36.5%.

Take `O=S1(=O)CC(N2CCN(CCO)CC2)CN1Cc1cn(Cc2cccc(Cl)c2)nn1` (stereo not drawn): the activity change is 13.7%.

As for `COC(C[C@H](O)CC(=O)[C@@H](C)OCc1ccccc1)OC`, the activity change is -16.6%.

Consider `Cc1cccc(-n2ncc(Cl)c(Cl)c2=O)c1`, for which the activity change is -100% (active).

For `CC1=C(C(=O)Nc2cccc(C(=O)NCC(C)c3ccccc3)c2)SCCO1` (stereo not drawn), the activity change was 24.1%.

`Cc1cccc(-c2nc(Nc3ccc(O)cc3)c3ccccc3n2)c1`: the activity change is -81.3% (active).

As to `COc1ccc(NS(=O)(=O)c2cc(C(=O)Nc3ccccc3C(=O)O)ccc2C)cc1`, the activity change was 11.7%.

As for `CC1CCN(CC(O)COc2ccc(C(=O)c3ccccc3)cc2)CC1` (stereo not drawn), the activity change is -22.3%.

For `CCOC(=O)c1c(-c2ccccc2)oc2cc(Br)c(O)cc12`, the activity change was 0%.

With `CCOCCCN(C)C1CCN(C(=O)c2oc3ccccc3c2NC(=O)Cc2cccc([N+](=O)[O-])c2)CC1`, the activity change is -15.5%.

For the molecule `CCOC(=O)C1=NOC(Cn2cc(C(C)=O)c(=O)[nH]c2=O)C1` (stereo not drawn), the activity change was -0.897%.

`CC1CCN(C2=NC(=O)/C(=C/c3ccc(O)cc3)S2)CC1`: the activity change is -16.5%.

As for `CC(C)C[C@@H](CO)N1CCN(Cc2ccc(O)cc2)CCC1=O`, the activity change is 0%.

Turning to `CCc1nc2ccc(C(=O)NCc3ccc(OC)cc3)cn2c1N(CC)Cc1cccc(Br)c1`, the activity change is -70.8% (active).

With `Oc1[nH]c2ccccc2c1N=Nc1c(F)c(F)c(F)c(F)c1F`, the activity change is -7.81%.

Consider `CC1C(=O)N(Cc2cn(Cc3ccco3)nn2)CCS(=O)(=O)N1Cc1ccc(-c2cccc(CO)c2)cc1` (stereo not drawn), for which the activity change is -17.1%.

As for `CC1(C)CC(=O)C=C(Nc2ccccc2)C1`, the activity change was -3.98%.

Consider `O=C(NC(Nc1nc2ccc([N+](=O)[O-])cc2s1)(C(F)(F)F)C(F)(F)F)c1ccccc1`, for which the activity change was -105% (active).

Turning to `CCn1ncc(C2=NOC(C(=O)N3CCN(c4ccccc4)CC3)C2)c1C` (stereo not drawn), the activity change is 3.63%.

Take `CC(C)C1Cc2[nH][nH]c(=O)c2C(c2ccc(Cl)cc2)O1` (stereo not drawn): the activity change is 0.108%.

Regarding `C#CCOc1ccccc1/C=C1/C(=O)ON=C1C`, the activity change was -15%.

Turning to `CC1CCN(C(=O)CSc2nnc(-c3ccco3)n2N)CC1`, the activity change was 3.36%.

Turning to `COc1ccc(NC(=O)N(C)C[C@H]2Oc3ncc(C#C[C@@H](C)O)cc3C(=O)N([C@H](C)CO)C[C@H]2C)cc1`, the activity change is -13.1%.

As for `Cc1ccc(S(=O)(=O)N(CC(=O)Nc2cccnc2)c2ccc(Br)cc2)cc1`, the activity change is -14.5%.

Consider `COC(=O)c1ccc2c(=O)n(CCN3CCOCC3)c(SCC(=O)Nc3cccc(OC)c3)nc2c1`, for which the activity change was -19.5%.

Regarding `O=[N+]([O-])c1cccc(/C=N/Nc2ncc(Br)cn2)c1`, the activity change was -8.3%.

For `CCc1ccc(NC(=O)N[C@H](C(=O)O)C(C)CC)cc1` (stereo partly drawn), the activity change was 21.9%.

Regarding `CN1CCN(c2ccc([N+](=O)[O-])c(Sc3nc4ccccc4[nH]3)c2)CC1`, the activity change is -26.9%.

With `Cc1cccc(C)c1NC(=O)C(c1ccc(C(F)(F)F)cc1)n1c(=O)c(-c2ccco2)nc2ccccc21` (stereo not drawn), the activity change is -1.25%.

As to `O=C(NCCCn1ccnc1)c1ccccc1F`, the activity change was 8.56%.

Consider `Cc1nc2nc(SCC(=O)NCc3ccco3)nn2c(C)c1Cc1ccccc1`, for which the activity change was -78.8% (active).

Regarding `CC(NCc1ccccc1OC1CCCC1)c1ccccc1` (stereo not drawn), the activity change is -82.2% (active).

As to `CCn1ccnc1CN1CCCC(C(=O)c2ccc3c4c(cccc24)CC3)C1` (stereo not drawn), the activity change was -69.4% (active).

With `O=C(CN(Cc1ccc(Br)cc1)S(=O)(=O)c1ccccc1)NCc1ccncc1`, the activity change is -5.94%.

Regarding `Nc1ccc(C(=O)N2CCN(S(=O)(=O)c3ccc(Cl)cc3)CC2)cc1[N+](=O)[O-]`, the activity change was -21.1%.

Regarding `Cc1cccc2sc(N(CCCN(C)C)C(=O)CCS(=O)(=O)c3ccccc3)nc12`, the activity change was -96.3% (active).

Regarding `CCN(/N=C/c1ccc(N(C)C)cc1)c1nc2ccccc2[nH]1`, the activity change is -29.3%.

`CCOC(=O)C1CCCN(C(=O)c2ccc(C)c(F)c2)CC1` (stereo not drawn): the activity change was 13%.

For the molecule `COc1ccccc1-c1cc(NC(C)=O)c2ncc(-c3ccc(F)cc3)n2c1`, the activity change is -21.1%.

With `CN(Cc1ccccc1F)C(=O)C(Cc1ccccc1)NC(=O)c1ccccc1` (stereo not drawn), the activity change is -84.2% (active).

On to `Cc1ccc(CNC(=O)C(=O)c2cn(CC(=O)N3CCOCC3)c3ccccc23)cc1`, for which the activity change was -24.4%.

With `COc1ccc2oc(=O)cc(-c3cc4ccccc4o3)c2c1`, the activity change is -52.1% (active).

Regarding `Cc1ccccc1N1CCN(Cc2nc(Cc3ccccc3F)no2)CC1`, the activity change is 15.1%.

In the case of `c1ccc(-c2cc3c(NCC4COc5ccccc5O4)ncnc3s2)cc1` (stereo not drawn), the activity change is -59.2% (active).

For `CCOC(=O)c1c(CN2CCOCC2)n(-c2ccccc2)c2ccc(O)cc12`, the activity change is -54.1% (active).

For `CCC(c1nnnn1Cc1ccco1)N(CCc1ccccc1)Cc1cc2cccc(C)c2[nH]c1=O` (stereo not drawn), the activity change is -4.44%.

Take `CC1CCN(c2ccc3c(c2)S(=O)(=O)c2cc(C(=O)O)ccc2C3=O)CC1`: the activity change is 22%.

With `CCOC(=O)C1(C)CCCN(C(=O)c2cccc(Cl)c2)C1` (stereo not drawn), the activity change is 37%.

For `COCC(=O)N(C)C[C@H]1Oc2cc(Br)ccc2S(=O)(=O)N([C@H](C)CO)C[C@H]1C`, the activity change is 20.9%.

Take `C/C(=N/N1CCN(Cc2cccc3ccccc23)CC1)c1cccnc1`: the activity change is 0%.

For `CCC(=O)Nc1ccc(Nc2nc(Cl)nc(Nc3ccc(NC(=O)CC)cc3)n2)cc1`, the activity change is -8.11%.

As to `Cc1csc(NC(=S)Nc2cccc(Cl)c2)n1`, the activity change was -99.2% (active).

For the molecule `Cc1cccc(C)c1NC(=S)N1CCCCCC1`, the activity change is 5.87%.

Consider `C/C(=N\NC(=S)NCc1ccccc1)c1ccc(Cl)cc1`, for which the activity change was 0%.

As for `CCOC(=O)CNc1nc(Cl)nc(Nc2ccc(OC)cc2OC)n1`, the activity change was -6.02%.

On to `N=c1oc2ccccc2cc1C(=O)NCc1ccccc1`, for which the activity change was -22.4%.

On to `COc1ccc(/C=N/Nc2cc(N3CCOCC3)nc(C)n2)c(OC)c1`, for which the activity change was -8.96%.

Take `O=C(COC(=O)c1ccccc1)c1ccc2c(c1)OCCO2`: the activity change was -8.63%.

Take `O=C(Cn1cc(-c2nnnn2-c2ccc(Cl)cc2)c(=O)c2ccccc21)c1ccccc1`: the activity change is 33.2%.

On to `COc1ccccc1CSc1nc2ccccc2[nH]1`, for which the activity change was -54.1% (active).

For the molecule `CCCNC(=O)C1(C)CCCN(C(=O)c2oc3ccccc3c2C)C1` (stereo not drawn), the activity change was 35.7%.

As to `CN(C)CCCN(C(=O)c1ccc(S(=O)(=O)N2CCCCCC2)cc1)c1nc2ccc(Br)cc2s1`, the activity change is -101% (active).

For `COc1ccc(CN2C(=O)C(CC(=O)NCCCCc3ccccc3)CC(C(=O)N3CCOCC3)=C2C)cc1` (stereo not drawn), the activity change was -11%.

Consider `CCOC(=O)c1cc(-c2sc(NC(=O)c3ccccc3)nc2C)n(-c2ccc(Br)cc2)n1`, for which the activity change was -4.38%.

Take `CCN(CC)c1ncnc2c1ncn2[C@H]1CN(Cc2cccs2)C[C@@H](CO)O1`: the activity change is -12%.

Regarding `O=C1NC[C@H](CCCCN2C[C@H](Cc3ccc(O)cc3)N(CCc3ccccc3)C(=O)C2=O)N(CCc2ccccc2)C1=O`, the activity change was 4.59%.

With `CCc1nnc(NC(=O)c2ccco2)s1`, the activity change is 10%.

On to `CC(NC(=O)COc1cccnc1[N+](=O)[O-])c1ccc(Cl)cc1Cl` (stereo not drawn), for which the activity change was -26%.

Turning to `O=C(CCl)Nc1ccc(Sc2ccc(NC(=O)CCl)cc2)cc1`, the activity change is -101% (active).

Consider `CC(=O)c1ccc(Nc2nc(C(N)c3ccccc3Cl)cs2)cc1` (stereo not drawn), for which the activity change was 49.4%.

Turning to `Cc1cc(NC(=O)CCN2CCN(Cc3ccccc3)CC2)ccc1Br`, the activity change was -54% (active).

As to `O=C(NC1CCN(Cc2ccccc2)CC1)c1ccc(Oc2cc(Cl)cc(Cl)c2)o1`, the activity change was -70.1% (active).

As for `Cc1cc(C)n(-c2nc(C(F)(F)F)nc3ccccc23)n1`, the activity change is 21.5%.

As for `CC1(C)CN(Cc2cccnc2)C(=O)[C@H]1CC(=O)Nc1ccc(Br)cc1`, the activity change is 24.4%.

Take `CC1C(=O)Nc2ccccc2N1C(=O)c1c(F)cccc1F` (stereo not drawn): the activity change is -9.24%.

Turning to `COc1ccc(NC(=O)CN2C(=O)NC(C)(c3ccccc3)C2=O)cn1` (stereo not drawn), the activity change was 12.7%.

Regarding `Cc1ccsc1CNn1cnnc1SCc1ccccc1F`, the activity change is -6.1%.

On to `COc1ccc(C(=O)NCC2CCCO2)cc1S(=O)(=O)NCc1ccc(Cl)cc1` (stereo not drawn), for which the activity change was -8.62%.

Turning to `O=c1[nH]c2c(c(=O)n1-c1ccccc1)CCO2`, the activity change is 0%.

`N#Cc1ccc(-c2ccc3nccn3c2)cc1`: the activity change was 13.1%.

Turning to `COC(C)(C)[C@]12CC(O)(C(C)C)ON1[C@H]1CCCCC1N2O` (stereo partly drawn), the activity change was 8.62%.

For `NC(=O)CSc1nnc(-c2cccc(S(=O)(=O)N3CCOCC3)c2)o1`, the activity change is -7.22%.

Values taken from PubChem BioAssay AID743279 (National Center for Advancing Translational Sciences (NCATS), 2014).
